Results from PubChem BioAssay (NCATS).
Inconclusive results are not listed. The source made the active and inactive calls. Calls follow the shape of the dose curve; as a rule, active = well fitted curve in the direction sought with a large enough effect; inconclusive = small, poorly fitted or top-dose-only effect, or another doubt; inactive = no such curve, though single readings can be large; an effect the other way counts as inactive or inconclusive.

Target: Cytochrome P450 3A4 (Homo sapiens) (UniProt P08684)
Experiment: qHTS Assay for Activators of Cytochrome P450 3A4 (AID 885); also: nearly all actives have a fitted effect of over 65% in size
Conditions: recombinant CYP3A4, Luciferin-PPXE luminescence, 60 min; series mostly up to 57.1 µM; activity change, positive = activation: at the top concentration
Procedure, shortened: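 Steps: enzyme/substrate mix dispensed; compound added, 10 min RT; NADPH regeneration solution added, 60 min RT; luciferin detection buffer stops reaction; 20 min later luminescence measured.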

Chain of Cytochrome P450 3A4 (Homo sapiens) (P08684 whole entry, looked up): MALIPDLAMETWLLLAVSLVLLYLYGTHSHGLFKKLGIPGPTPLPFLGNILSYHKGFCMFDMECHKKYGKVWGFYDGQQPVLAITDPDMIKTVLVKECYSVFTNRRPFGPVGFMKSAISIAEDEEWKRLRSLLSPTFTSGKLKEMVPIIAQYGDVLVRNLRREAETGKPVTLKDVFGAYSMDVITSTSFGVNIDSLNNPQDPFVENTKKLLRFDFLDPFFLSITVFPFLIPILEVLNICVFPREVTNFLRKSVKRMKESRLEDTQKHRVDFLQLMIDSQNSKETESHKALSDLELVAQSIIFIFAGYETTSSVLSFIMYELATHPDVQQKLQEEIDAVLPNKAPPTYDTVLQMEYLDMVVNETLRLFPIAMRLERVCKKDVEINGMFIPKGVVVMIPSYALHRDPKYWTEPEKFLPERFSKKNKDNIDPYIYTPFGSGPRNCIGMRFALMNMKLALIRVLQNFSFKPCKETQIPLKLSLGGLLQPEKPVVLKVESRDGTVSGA

Activity change, positive = activation, inactive:
COc1cc(C)c2c(=O)cc(-c3ccccc3)oc2c1 -88.8%, COc1ccc(C2OCC3(COC(C)=O)C(C)C=C(C)C2C3C)cc1 (stereo not drawn) -54.2%, CC(=O)Oc1c2c(c3c(c1CC=C(C)C)O[C@@]14C(=CC5CC1C(C)(C)OC4(C/C=C(\C)C(=O)O)C5=O)C3=O)OC(C)(CCC=C(C)C)C=C2 (stereo partly drawn) -71.1%

Target: Rap guanine nucleotide exchange factor 3 (Homo sapiens) (UniProt O95398)
Experiment: Confirmatory qHTS for antagonist of cAMP-regulated guanine nucleotide exchange factor 3 (EPAC1) (AID 1645880); also: nearly all actives have a fitted effect of over 55% in size; also: potency is read from the fitted curve at half-maximal effect;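 as to activity, negative = inhibition: plate controls were DMSO only for no effect and full effect of the ATA control for full effect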
Conditions: EPAC1 Rap1B-BODIPY-GDP exchange, fluorescence; activity, negative = inhibition: at 115 µM (top of the series)
Procedure, shortened: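 Nucleotide exchange uses 100 nM EPAC1, 250 nM RAP1B-BODIPY-GDP and 50 uM GDP, with compounds in a concentration-titration series. After 5 min at room temperature, fluorescence (480 nm ex/540 nm em) is read every 5 min for 30 min. Data are normalized to control ATA and DMSO.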

Chain of Rap guanine nucleotide exchange factor 3 (Homo sapiens) (O95398 whole entry, looked up): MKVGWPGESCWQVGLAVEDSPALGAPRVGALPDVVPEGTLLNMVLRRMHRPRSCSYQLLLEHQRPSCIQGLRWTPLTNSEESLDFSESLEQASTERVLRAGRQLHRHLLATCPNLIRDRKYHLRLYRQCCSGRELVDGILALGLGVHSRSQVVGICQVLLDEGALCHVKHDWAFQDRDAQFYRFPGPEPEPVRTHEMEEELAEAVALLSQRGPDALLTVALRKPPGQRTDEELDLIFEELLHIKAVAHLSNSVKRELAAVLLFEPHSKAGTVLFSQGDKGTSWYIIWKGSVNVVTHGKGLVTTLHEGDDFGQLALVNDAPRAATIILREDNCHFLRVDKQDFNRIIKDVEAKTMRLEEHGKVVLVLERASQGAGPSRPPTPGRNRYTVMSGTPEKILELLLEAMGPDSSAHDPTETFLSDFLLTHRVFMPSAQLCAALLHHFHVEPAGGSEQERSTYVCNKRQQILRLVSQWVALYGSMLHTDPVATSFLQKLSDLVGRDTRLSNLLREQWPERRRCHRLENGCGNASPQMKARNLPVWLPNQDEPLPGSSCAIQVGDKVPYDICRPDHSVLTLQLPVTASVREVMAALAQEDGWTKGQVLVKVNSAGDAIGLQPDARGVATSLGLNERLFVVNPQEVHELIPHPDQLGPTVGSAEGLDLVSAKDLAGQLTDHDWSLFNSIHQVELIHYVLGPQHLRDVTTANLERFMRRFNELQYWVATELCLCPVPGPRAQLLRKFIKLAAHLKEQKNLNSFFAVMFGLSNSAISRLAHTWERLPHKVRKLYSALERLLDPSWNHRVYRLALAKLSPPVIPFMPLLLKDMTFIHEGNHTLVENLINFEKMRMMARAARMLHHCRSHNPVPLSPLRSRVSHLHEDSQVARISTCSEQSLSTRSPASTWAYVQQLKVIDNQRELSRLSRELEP

activity, negative = inhibition, inactive:
COc1ccccc1CN(C)CC(=O)Nc1ccc(Cl)cc1F -23.2%, Cc1cc(Br)cc(C=Nc2ccc(N3CCOCC3)cc2)c1O -7.92%, c1ccc(NN(Cc2ccccn2)c2ccccc2)cc1 -26.9%, CN(C)c1ccc(/C=C/c2c3c(nc4ccccc24)CCCC3)cc1 31%, CCCCN(CCCC)c1ccc(/C=C/c2ccnc3ccccc23)cc1 5.83%, O=S(=O)(Nc1ccccc1N1CCCCC1)c1ccccc1 -8.64%, COc1ccc(C(=S)N2CCOCC2)cc1OC(=O)c1ccccc1Cl -16.2%, Cc1oc2cc(Br)c(O)c(Br)c2c1C(=O)c1ccccc1 -20.9%, CN(C)c1ccc(/C=C/c2sc3ccccc3[n+]2CCCCBr)cc1 3.99%, COCc1ccccc1C1=CC(=O)C[C@H](c2ccc(F)cc2)C1 -23.5%, Cc1ccc(C)c(NC(=O)N2CCN3CCCCC3C2)c1 (stereo not drawn) -16.6%, COc1ncc2nc(-c3ccccc3)c(=O)n(Cc3cccs3)c2n1 -13%, O=C(CCn1c(=O)oc2ccccc21)N(Cc1ccccc1)c1ccccc1 -24.2%, O=C(NCc1ccccc1F)c1ccc(CN2CC(=O)N3CCCCC3C2=O)cc1 (stereo not drawn) -21.6%, O=C(Nc1ccccc1OCc1ccccc1)c1ccccc1Br -31%, Cc1onc(-c2ccc3c(c2)OCO3)c1-c1ccc2[nH]ccc2c1 -5.38%, O=C(N/N=C\c1c(O)ccc2ccccc12)c1ccc(S(=O)(=O)N2CCCCC2)cc1 -9.51%, COc1cc2c(cc1NC(=O)C(C)Oc1ccc(Cl)cc1Cl)oc1ccccc12 (stereo not drawn) -29.7%, COc1ccc([N+](=O)[O-])cc1-c1nc2ccccc2nc1-c1ccccc1 -30.5%, CC(=O)NC(c1ccc(Cl)cc1)c1ccc2cccnc2c1O (stereo not drawn) -11.2%, COc1cc(C)c2c(=O)cc(-c3ccccc3)oc2c1 -3.59%, Cc1cccc(CNC(=O)c2ccc(-c3nc(CS(=O)(=O)c4ccccc4)c(C)o3)cc2)c1 -17.4%, Cc1ccccc1-c1ccc2ncnc(N3CCOCC3)c2c1 -19.4%, OC(c1ccc2ccccc2n1)c1c(Cl)cccc1Cl (stereo not drawn) -23.4%, Cc1ccc(-c2noc(-c3nnn(CC(=O)Nc4cc(Cl)ccc4C)c3N)n2)cc1 -26.9%, O=S(=O)(Nc1ccccc1N1CCCCC1)c1cccs1 -15.1%, COc1ccc(C2OCC3(COC(C)=O)C(C)C=C(C)C2C3C)cc1 (stereo not drawn) -17.2%, Cc1ccc(CNc2cc(C)nc3nc(-c4ccc(C)cc4)nn23)cc1 -9.81%, C=Nc1ccc(/C=C/c2ccnc3ccccc23)cc1 2.56%, CCCCCCOC(=O)C(C#N)c1nc2ccccc2nc1N1CCCCC1 (stereo not drawn) -15.8%, CSc1ccc(S(=O)(=O)NCC(=O)OCC(=O)N(C)Cc2ccccc2)cc1[N+](=O)[O-] -13.5%, CCCCN(CCC#N)c1ccc(/C=C/c2ccnc3ccccc23)cc1 0.264%, Cc1cc2ccccn2c1C(=O)c1ccc(Cl)c([N+](=O)[O-])c1 -11.6%, COc1ccc(C(NC(=O)c2cc(OC)ccc2OC)c2ccccc2)cc1 (stereo not drawn) -15.1%

Potency, active:
Oc1ccc2ccccc2c1-c1sc(Nc2ccccc2)n[n+]1-c1ccc(F)cc1 19 µM, O=C(O)CSCC(=O)N(Cc1ccccc1)c1nc(-c2ccccc2)c(-c2ccccc2)s1 67.5 µM, O=C(O)/C(CC(=O)c1ccc(Cl)cc1)=N/Nc1ccc([N+](=O)[O-])cc1[N+](=O)[O-] 75.7 µM, CC(=O)Oc1c2c(c3c(c1CC=C(C)C)O[C@@]14C(=CC5CC1C(C)(C)OC4(C/C=C(\C)C(=O)O)C5=O)C3=O)OC(C)(CCC=C(C)C)C=C2 (stereo partly drawn) 55.9 µM, CCOc1cc(-c2ccc(OC(=O)c3ccc(OC)cc3)c(OC)c2)cc(=O)c2c(C)oc(C)c12 75.7 µM, CCOc1cc(CNc2ccc(O)cc2)ccc1OCc1ccc(Cl)cc1 84.9 µM

Target: Rap guanine nucleotide exchange factor 3 (Homo sapiens) (UniProt O95398)
Experiment: Confirmatory qHTS for agonist of cAMP-regulated guanine nucleotide exchange factor 3 (EPAC1) (AID 1645881); also: nearly all actives have a fitted effect of over 75% in size; also: potency is read from the fitted curve at half-maximal effect;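 as to activation: EPAC1 catalysed release of BODIPY-GDP from Rap1B seen as fluorescence loss; 100% = effect of cAMP agonist control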
Conditions: EPAC1 Rap1B BODIPY-GDP exchange fluorescence; series mostly up to 154 µM; activation: at the top concentration

activation, inactive:
COc1ccccc1CN(C)CC(=O)Nc1ccc(Cl)cc1F 23.9%, Cc1cc(Br)cc(C=Nc2ccc(N3CCOCC3)cc2)c1O 27.8%, c1ccc(NN(Cc2ccccn2)c2ccccc2)cc1 18%, CN(C)c1ccc(/C=C/c2c3c(nc4ccccc24)CCCC3)cc1 14.2%, CCCCN(CCCC)c1ccc(/C=C/c2ccnc3ccccc23)cc1 1.96%, O=S(=O)(Nc1ccccc1N1CCCCC1)c1ccccc1 21.1%, COc1ccc(C(=S)N2CCOCC2)cc1OC(=O)c1ccccc1Cl 17.6%, Cc1oc2cc(Br)c(O)c(Br)c2c1C(=O)c1ccccc1 29%, CN(C)c1ccc(/C=C/c2sc3ccccc3[n+]2CCCCBr)cc1 13.1%, COCc1ccccc1C1=CC(=O)C[C@H](c2ccc(F)cc2)C1 21.2%, Cc1ccc(C)c(NC(=O)N2CCN3CCCCC3C2)c1 (stereo not drawn) 7.62%, COc1ncc2nc(-c3ccccc3)c(=O)n(Cc3cccs3)c2n1 4.21%, Oc1ccc2ccccc2c1-c1sc(Nc2ccccc2)n[n+]1-c1ccc(F)cc1 -460%, O=C(CCn1c(=O)oc2ccccc21)N(Cc1ccccc1)c1ccccc1 17.6%, O=C(NCc1ccccc1F)c1ccc(CN2CC(=O)N3CCCCC3C2=O)cc1 (stereo not drawn) 10.6%, O=C(Nc1ccccc1OCc1ccccc1)c1ccccc1Br 18.8%, Cc1onc(-c2ccc3c(c2)OCO3)c1-c1ccc2[nH]ccc2c1 17.3%, O=C(O)CSCC(=O)N(Cc1ccccc1)c1nc(-c2ccccc2)c(-c2ccccc2)s1 1.66%, COc1cc2c(cc1NC(=O)C(C)Oc1ccc(Cl)cc1Cl)oc1ccccc12 (stereo not drawn) 13.8%, COc1ccc([N+](=O)[O-])cc1-c1nc2ccccc2nc1-c1ccccc1 14.7%, CC(=O)NC(c1ccc(Cl)cc1)c1ccc2cccnc2c1O (stereo not drawn) -7.71%, COc1cc(C)c2c(=O)cc(-c3ccccc3)oc2c1 7.53%, Cc1cccc(CNC(=O)c2ccc(-c3nc(CS(=O)(=O)c4ccccc4)c(C)o3)cc2)c1 -5.61%, O=C(O)/C(CC(=O)c1ccc(Cl)cc1)=N/Nc1ccc([N+](=O)[O-])cc1[N+](=O)[O-] -10.4%, Cc1ccccc1-c1ccc2ncnc(N3CCOCC3)c2c1 5.64%, OC(c1ccc2ccccc2n1)c1c(Cl)cccc1Cl (stereo not drawn) 28.5%, Cc1ccc(-c2noc(-c3nnn(CC(=O)Nc4cc(Cl)ccc4C)c3N)n2)cc1 1.04%, O=S(=O)(Nc1ccccc1N1CCCCC1)c1cccs1 12.5%, COc1ccc(C2OCC3(COC(C)=O)C(C)C=C(C)C2C3C)cc1 (stereo not drawn) -0.261%, Cc1ccc(CNc2cc(C)nc3nc(-c4ccc(C)cc4)nn23)cc1 21.3%, C=Nc1ccc(/C=C/c2ccnc3ccccc23)cc1 13.4%, CCCCCCOC(=O)C(C#N)c1nc2ccccc2nc1N1CCCCC1 (stereo not drawn) 16.7%, CC(=O)Oc1c2c(c3c(c1CC=C(C)C)O[C@@]14C(=CC5CC1C(C)(C)OC4(C/C=C(\C)C(=O)O)C5=O)C3=O)OC(C)(CCC=C(C)C)C=C2 (stereo partly drawn) -31.6%, CCOc1cc(-c2ccc(OC(=O)c3ccc(OC)cc3)c(OC)c2)cc(=O)c2c(C)oc(C)c12 -5.09%, CSc1ccc(S(=O)(=O)NCC(=O)OCC(=O)N(C)Cc2ccccc2)cc1[N+](=O)[O-] 16.9%, CCOc1cc(CNc2ccc(O)cc2)ccc1OCc1ccc(Cl)cc1 16.8%, CCCCN(CCC#N)c1ccc(/C=C/c2ccnc3ccccc23)cc1 11.6%, Cc1cc2ccccn2c1C(=O)c1ccc(Cl)c([N+](=O)[O-])c1 16%, COc1ccc(C(NC(=O)c2cc(OC)ccc2OC)c2ccccc2)cc1 (stereo not drawn) 18.8%

Potency, active:
O=C(N/N=C\c1c(O)ccc2ccccc12)c1ccc(S(=O)(=O)N2CCCCC2)cc1 44.7 µM
